Key:
[1] = target: Serine/threonine-protein kinase PAK 6 (Homo sapiens) (UniProt Q9NQU5); conditions: at 1 µM;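 note: values are mean percent inhibition of PAK6 kinase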
[2] = test system: Tyrosine-protein kinase ABL1 (Homo sapiens), P00519 [E255K]; conditions: at 0.1 µM
[3] = test system: Tyrosine-protein kinase ABL1 (Homo sapiens), P00519 [E255K]; conditions: at 1 µM
[4] = test system: Tyrosine-protein kinase ABL1 (Homo sapiens), P00519 [H396P]; conditions: at 0.1 µM
[5] = test system: Tyrosine-protein kinase ABL1 (Homo sapiens), P00519 [H396P]; conditions: at 1 µM
[6] = test system: Tyrosine-protein kinase ABL1 (Homo sapiens), P00519 [M351T]; conditions: at 0.1 µM
[7] = test system: Tyrosine-protein kinase ABL1 (Homo sapiens), P00519 [M351T]; conditions: at 1 µM
[8] = test system: Tyrosine-protein kinase ABL1 (Homo sapiens), P00519 [Q252H]; conditions: at 0.1 µM
[9] = test system: Tyrosine-protein kinase ABL1 (Homo sapiens), P00519 [Q252H]; conditions: at 1 µM
[10] = test system: Tyrosine-protein kinase ABL1 (Homo sapiens), P00519 [T315I]; conditions: at 0.1 µM
[11] = test system: Tyrosine-protein kinase ABL1 (Homo sapiens), P00519 [T315I]; conditions: at 1 µM
[12] = test system: Tyrosine-protein kinase ABL1 (Homo sapiens), P00519 [Y253F]; conditions: at 0.1 µM
[13] = test system: Tyrosine-protein kinase ABL1 (Homo sapiens), P00519 [Y253F]; conditions: at 1 µM
[14] = target: Tyrosine-protein kinase ABL1 (Homo sapiens) (UniProt P00519); conditions: at 0.1 µM
[15] = target: Tyrosine-protein kinase ABL1 (Homo sapiens) (UniProt P00519); conditions: at 1 µM
[16] = target: ALK tyrosine kinase receptor (Homo sapiens) (UniProt Q9UM73); conditions: at 0.1 µM
ALK tyrosine kinase receptor (Homo sapiens), sequence (Q9UM73 19-1620 limits assumed): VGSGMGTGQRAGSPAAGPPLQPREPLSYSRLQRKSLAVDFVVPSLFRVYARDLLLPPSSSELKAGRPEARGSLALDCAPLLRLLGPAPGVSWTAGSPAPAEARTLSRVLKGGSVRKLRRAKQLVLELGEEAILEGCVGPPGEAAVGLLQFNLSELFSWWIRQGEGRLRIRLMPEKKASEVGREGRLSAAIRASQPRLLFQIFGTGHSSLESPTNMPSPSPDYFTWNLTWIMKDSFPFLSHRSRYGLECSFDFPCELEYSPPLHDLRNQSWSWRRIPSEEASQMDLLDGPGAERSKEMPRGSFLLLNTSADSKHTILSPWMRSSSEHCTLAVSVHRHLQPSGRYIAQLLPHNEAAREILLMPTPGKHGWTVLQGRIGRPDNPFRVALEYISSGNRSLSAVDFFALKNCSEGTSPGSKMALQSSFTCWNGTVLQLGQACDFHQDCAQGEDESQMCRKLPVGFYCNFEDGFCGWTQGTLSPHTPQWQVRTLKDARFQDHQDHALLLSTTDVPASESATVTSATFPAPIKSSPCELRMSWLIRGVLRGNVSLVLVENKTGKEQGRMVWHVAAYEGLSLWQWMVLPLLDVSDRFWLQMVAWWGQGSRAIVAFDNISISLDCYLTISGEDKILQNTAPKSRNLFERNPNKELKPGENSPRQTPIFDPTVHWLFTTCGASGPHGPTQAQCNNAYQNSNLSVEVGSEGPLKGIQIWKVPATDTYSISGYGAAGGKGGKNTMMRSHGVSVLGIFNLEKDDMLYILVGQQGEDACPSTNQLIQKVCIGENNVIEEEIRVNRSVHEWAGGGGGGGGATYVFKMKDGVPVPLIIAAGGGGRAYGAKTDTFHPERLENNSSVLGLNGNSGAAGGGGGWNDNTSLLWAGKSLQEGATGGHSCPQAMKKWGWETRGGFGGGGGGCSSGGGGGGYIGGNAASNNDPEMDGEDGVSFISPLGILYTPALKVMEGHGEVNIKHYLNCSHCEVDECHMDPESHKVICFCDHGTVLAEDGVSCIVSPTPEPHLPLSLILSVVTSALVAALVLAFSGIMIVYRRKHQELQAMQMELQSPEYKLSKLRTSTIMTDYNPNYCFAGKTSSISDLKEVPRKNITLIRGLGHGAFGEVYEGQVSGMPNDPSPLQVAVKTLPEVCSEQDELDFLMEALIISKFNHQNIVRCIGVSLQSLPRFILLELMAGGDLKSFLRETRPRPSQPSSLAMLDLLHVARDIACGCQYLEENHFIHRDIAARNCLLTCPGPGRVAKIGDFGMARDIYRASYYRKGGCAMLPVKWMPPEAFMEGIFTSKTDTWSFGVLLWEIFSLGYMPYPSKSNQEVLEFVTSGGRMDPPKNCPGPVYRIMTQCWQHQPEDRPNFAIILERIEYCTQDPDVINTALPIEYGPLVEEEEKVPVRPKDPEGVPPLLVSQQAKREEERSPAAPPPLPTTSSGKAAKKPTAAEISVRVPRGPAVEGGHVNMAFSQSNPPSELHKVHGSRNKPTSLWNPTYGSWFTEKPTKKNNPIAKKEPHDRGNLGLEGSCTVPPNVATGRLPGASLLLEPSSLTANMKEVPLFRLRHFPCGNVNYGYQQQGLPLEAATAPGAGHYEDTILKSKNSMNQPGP

[17] = target: ALK tyrosine kinase receptor (Homo sapiens) (UniProt Q9UM73); conditions: at 1 µM
[18] = target: Tyrosine-protein kinase ABL2 (Homo sapiens) (UniProt P42684); conditions: at 0.1 µM
Tyrosine-protein kinase ABL2 (Homo sapiens), sequence (P42684 whole entry): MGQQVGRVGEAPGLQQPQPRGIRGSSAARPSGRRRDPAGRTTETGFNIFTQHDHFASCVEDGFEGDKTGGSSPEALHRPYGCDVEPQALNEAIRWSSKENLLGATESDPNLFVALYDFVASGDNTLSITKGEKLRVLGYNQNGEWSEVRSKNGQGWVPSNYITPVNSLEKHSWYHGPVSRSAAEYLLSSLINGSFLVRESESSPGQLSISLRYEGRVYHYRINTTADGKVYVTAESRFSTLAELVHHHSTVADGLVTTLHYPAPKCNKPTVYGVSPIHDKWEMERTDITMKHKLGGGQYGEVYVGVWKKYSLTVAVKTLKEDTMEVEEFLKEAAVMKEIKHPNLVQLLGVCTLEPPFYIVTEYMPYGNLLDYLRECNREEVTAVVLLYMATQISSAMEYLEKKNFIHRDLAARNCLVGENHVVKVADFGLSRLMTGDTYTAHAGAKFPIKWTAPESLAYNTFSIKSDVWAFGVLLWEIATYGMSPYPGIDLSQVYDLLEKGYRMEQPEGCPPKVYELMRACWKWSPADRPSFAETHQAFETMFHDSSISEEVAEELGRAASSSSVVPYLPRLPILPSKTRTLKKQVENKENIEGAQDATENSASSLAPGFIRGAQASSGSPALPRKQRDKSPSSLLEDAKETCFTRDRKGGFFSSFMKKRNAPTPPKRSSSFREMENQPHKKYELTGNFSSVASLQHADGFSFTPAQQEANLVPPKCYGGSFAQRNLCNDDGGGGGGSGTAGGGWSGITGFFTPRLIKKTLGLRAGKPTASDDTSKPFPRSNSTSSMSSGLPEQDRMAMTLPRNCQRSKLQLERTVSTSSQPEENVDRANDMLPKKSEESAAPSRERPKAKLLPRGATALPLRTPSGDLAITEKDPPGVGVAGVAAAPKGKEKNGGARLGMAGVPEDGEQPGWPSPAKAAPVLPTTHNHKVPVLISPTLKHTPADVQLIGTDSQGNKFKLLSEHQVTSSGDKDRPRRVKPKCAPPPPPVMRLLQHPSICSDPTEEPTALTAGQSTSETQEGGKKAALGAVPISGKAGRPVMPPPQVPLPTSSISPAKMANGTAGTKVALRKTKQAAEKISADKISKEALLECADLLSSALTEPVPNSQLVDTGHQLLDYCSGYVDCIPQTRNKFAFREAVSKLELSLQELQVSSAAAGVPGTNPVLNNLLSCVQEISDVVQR

[19] = target: Tyrosine-protein kinase ABL2 (Homo sapiens) (UniProt P42684); conditions: at 1 µM
[20] = target: Tyrosine-protein kinase receptor UFO (Homo sapiens) (UniProt P30530); conditions: at 0.1 µM;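 note: values are mean percent inhibition of AXL from the GSK PKIS screen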
Tyrosine-protein kinase receptor UFO (Homo sapiens), sequence (P30530 whole entry): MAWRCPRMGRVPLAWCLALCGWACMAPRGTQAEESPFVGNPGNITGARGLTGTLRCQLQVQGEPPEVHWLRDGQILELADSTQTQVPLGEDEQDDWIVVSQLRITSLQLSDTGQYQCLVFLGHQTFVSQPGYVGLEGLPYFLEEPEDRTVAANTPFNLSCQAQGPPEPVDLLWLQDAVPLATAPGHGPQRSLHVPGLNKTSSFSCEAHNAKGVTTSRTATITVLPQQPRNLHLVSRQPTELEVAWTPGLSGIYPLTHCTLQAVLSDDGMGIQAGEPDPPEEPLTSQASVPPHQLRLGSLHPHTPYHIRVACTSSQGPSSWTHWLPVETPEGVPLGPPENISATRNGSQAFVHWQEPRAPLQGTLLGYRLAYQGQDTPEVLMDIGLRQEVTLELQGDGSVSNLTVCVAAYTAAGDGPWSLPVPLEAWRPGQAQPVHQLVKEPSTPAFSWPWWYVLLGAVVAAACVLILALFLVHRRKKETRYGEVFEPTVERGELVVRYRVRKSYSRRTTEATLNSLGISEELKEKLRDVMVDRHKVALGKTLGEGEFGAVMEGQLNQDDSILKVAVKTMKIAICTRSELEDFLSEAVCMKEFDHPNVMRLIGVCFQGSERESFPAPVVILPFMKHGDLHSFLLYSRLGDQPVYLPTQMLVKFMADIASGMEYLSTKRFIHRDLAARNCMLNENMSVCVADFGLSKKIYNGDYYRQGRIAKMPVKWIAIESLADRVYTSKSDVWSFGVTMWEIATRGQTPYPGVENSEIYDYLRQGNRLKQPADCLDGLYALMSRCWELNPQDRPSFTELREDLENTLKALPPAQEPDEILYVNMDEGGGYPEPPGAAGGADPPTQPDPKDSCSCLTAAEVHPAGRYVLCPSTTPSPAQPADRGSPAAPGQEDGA

Serine/threonine-protein kinase PAK 6 (Homo sapiens), sequence (Q9NQU5 whole entry, looked up): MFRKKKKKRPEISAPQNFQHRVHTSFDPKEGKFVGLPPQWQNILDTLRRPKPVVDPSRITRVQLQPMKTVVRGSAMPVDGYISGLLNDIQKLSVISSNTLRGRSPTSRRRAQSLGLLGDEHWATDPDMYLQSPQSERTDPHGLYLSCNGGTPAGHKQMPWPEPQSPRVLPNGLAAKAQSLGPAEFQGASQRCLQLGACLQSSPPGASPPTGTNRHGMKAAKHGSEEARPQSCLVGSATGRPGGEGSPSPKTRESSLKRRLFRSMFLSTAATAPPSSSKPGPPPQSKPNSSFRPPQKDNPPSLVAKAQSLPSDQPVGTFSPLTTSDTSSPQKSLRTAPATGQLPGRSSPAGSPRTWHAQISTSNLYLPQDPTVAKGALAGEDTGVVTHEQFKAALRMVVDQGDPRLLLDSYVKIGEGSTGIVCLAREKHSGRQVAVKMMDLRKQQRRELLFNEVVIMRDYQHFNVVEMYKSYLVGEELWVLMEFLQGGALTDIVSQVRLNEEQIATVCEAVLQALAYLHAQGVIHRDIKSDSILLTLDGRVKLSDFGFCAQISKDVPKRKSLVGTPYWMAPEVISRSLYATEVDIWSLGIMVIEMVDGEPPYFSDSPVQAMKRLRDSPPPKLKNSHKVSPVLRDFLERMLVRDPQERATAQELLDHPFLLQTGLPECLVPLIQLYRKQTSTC

| SMILES | inhibition [1] [%] | inhibition [2] [%] | inhibition [3] [%] | inhibition [4] [%] | inhibition [5] [%] | inhibition [6] [%] | inhibition [7] [%] | inhibition [8] [%] | inhibition [9] [%] | inhibition [10] [%] | inhibition [11] [%] | inhibition [12] [%] | inhibition [13] [%] | inhibition [14] [%] | inhibition [15] [%] | inhibition [16] [%] | inhibition [17] [%] | inhibition [18] [%] | inhibition [19] [%] | inhibition [20] [%] |
| --- | --- | --- | --- | --- | --- | --- | --- | --- | --- | --- | --- | --- | --- | --- | --- | --- | --- | --- | --- | --- |
| O=C(Nc1n[nH]c2nc(-c3ccco3)c(Br)cc12)C1CC1 | 0.72 | 3.52 | 8.63 | 5.52 | 26.4 | 4.18 | 29.8 | 8.1 | 32.3 | 3.13 | 26.6 | 3 | 11.5 | 5.46 | 24.1 | 1.26 | 4.4 | 3.57 | 18.4 | -6.59 |
| NS(=O)(=O)c1ccc(N/N=C2\C(=O)Nc3ccc(C(=O)NCCc4c[nH]cn4)cc32)cc1 | 3.67 | 5.1 | 6.98 | 3.97 | 11.2 | 4.18 | 9.6 | 5.47 | 8.73 | 3.68 | 11.6 | 3.56 | 12.1 | 5.35 | 15.3 | 3.67 | 12.9 | 4.29 | 9.57 | -2.52 |
| CS(=O)(=O)CCNCc1nc(-c2ccc3ncnc(Nc4ccc(F)c(Cl)c4)c3c2)cs1 | 0.67 | 2.57 | 10.6 | 5.57 | 16.2 | 0.97 | 12.9 | 3.6 | 16 | 1.06 | 6.43 | 1.82 | 18.3 | 3.89 | 18.2 | 0.89 | 3.6 | 4.58 | 9.66 | 0.38 |
| NS(=O)(=O)c1cccc(-c2ccc3c(NC(=O)C4CC4)n[nH]c3c2)c1 | -8.66 | 1.26 | 7.94 | 3.4 | 21.7 | 7.02 | 20.2 | 2.5 | 9.03 | 3.32 | 25.3 | 2.68 | 27 | -0.29 | 20.5 | -1.84 | -1.06 | -1.16 | 1.08 | 1.32 |
| CN1CCC(C(=O)Nc2n[nH]c3nnc(-c4ccccc4)cc23)CC1 | -6.17 | 1.81 | 6.11 | 4.23 | 4.8 | 2.25 | 1.61 | 3.6 | 3.36 | 3.4 | 5.74 | 1.97 | 5.41 | 2.03 | 4.42 | 2.9 | 6.61 | 0.96 | 2.58 | -5.95 |
| COc1cc2c(cc1Nc1nc(N3CCc4ccccc43)c3cc[nH]c3n1)N(C(=O)CN(C)C)CC2 | -0.54 | 0.52 | 1.73 | 0.54 | -0.96 | 0.88 | -0.63 | 1.56 | 2.24 | 1.05 | -1.44 | 1.21 | 3.71 | 2.76 | 7.27 | 90 | 85.3 | 2.02 | 5.11 | 3.85 |
| Nc1ncnc2occ(-c3ccc(NC(=O)Nc4cccc(C(F)(F)F)c4)cc3)c12 | -2.37 | 5.41 | 38.8 | 25.3 | 76.8 | 54.5 | 85.1 | 54.2 | 81.6 | 48.3 | 89.2 | 12.3 | 48.2 | 16.1 | 55.8 | 6.2 | 21.8 | 33.6 | 64.7 | – |
| O=C1NC(=O)C(N2CCc3ccccc32)=C1c1ccc(Cl)cc1 | -5.45 | 4.83 | 4.21 | 6.7 | 2.97 | 3.31 | 3.23 | 6.26 | 3.84 | 2.02 | 1.87 | 6.01 | 5.27 | 4.41 | 7.9 | 3.63 | 4.31 | 4.83 | 8.28 | -4.63 |
| O=C1Nc2ccc(C(=O)c3ccco3)cc2C1=Cc1cc(Cl)c(O)c(Cl)c1 | 0.19 | 3.7 | 15.1 | 3.27 | 13.7 | 3.29 | 12.9 | 5.53 | 17.7 | 3.59 | 8.5 | 5.68 | 17.9 | 4.71 | 21.5 | 3.92 | 20.8 | 5.9 | 15.3 | -4.61 |
| COc1cc2ncn(-c3cc(O[C@@H](C)c4ccccc4Cl)c(C(N)=O)s3)c2cc1OC | -1.4 | 7.11 | 21.4 | 9.2 | 33.8 | 3.76 | 29.7 | 6.57 | 28.5 | 3.45 | 13.5 | 6.04 | 25.9 | 7.09 | 28.4 | 3.25 | 6.34 | 3.24 | 11.4 | -8.48 |
| COC(=O)Nc1nc2cc(Oc3ccc(NC(=O)Nc4cccc(C(=O)O)c4)cc3)ccc2[nH]1 | 4.26 | -4.91 | 3.52 | 0.4 | 9.38 | 3.52 | 19.9 | 1.92 | 14.4 | 2.13 | 15.4 | 5.1 | 7.71 | -2.66 | 6.45 | -3.78 | -1.37 | -0.6 | 3.96 | -0.47 |
| CC(C)=Cc1cccc2c1/C(=N/Nc1ccc(S(N)(=O)=O)cc1)C(=O)N2 | -0.47 | 1.22 | 9.2 | 2.39 | 13.8 | 2.77 | 26.6 | 3 | 18.2 | 0.99 | 18.2 | 4.12 | 21.9 | 2.44 | 12.7 | 2.57 | 10.4 | 3.09 | 14 | 1.02 |
| CS(=O)(=O)CCN(CC#N)Cc1ccc(-c2ccc3ncnc(Nc4ccc(OCc5cccc(F)c5)c(Cl)c4)c3c2)o1 | -7.94 | 0.94 | 1 | 1.77 | 1.89 | 0.73 | 0.36 | 0.95 | 0.42 | -0.08 | -0.34 | 2.36 | 1.9 | -2.3 | -2.95 | -2.83 | -0.48 | -2.62 | -1.72 | -6.1 |
| COc1ccc(-c2nn3ncccc3c2-c2ccnc(Nc3ccc(Cl)c(C(F)(F)F)c3)n2)cc1 | -4.72 | 0.96 | 5.54 | 0.79 | 8.65 | 2.03 | 26.5 | 4.06 | 18.9 | 1.74 | 4.57 | 2.03 | 6.35 | 2.26 | 10.3 | 1.83 | 2.05 | 2.64 | 9.44 | -2.69 |
| CCn1c(-c2nonc2N)nc2c(C#CC(C)(C)O)nc(OC[C@@H](N)c3ccccc3)cc21 | 91.4 | -1.82 | 1.65 | 0.8 | -0.27 | 1.41 | 0.68 | 0.61 | -0.28 | 0.08 | 3.35 | 0.12 | 2.98 | 7.72 | 10.1 | -0.2 | 10.2 | 5.61 | 1.83 | 2.41 |
| N#Cc1c(NC(=O)c2cccc3ccccc23)sc2c1CCCC2 | 1.52 | 4.44 | 5.5 | 4.91 | 2.88 | 3.89 | 3.56 | 5.46 | 3.18 | 2.03 | 3.27 | 5.89 | 5.73 | 2.91 | 9.14 | 2.92 | 2.25 | 3.88 | 9.55 | -4.77 |
| CCN1CCC(CC(=O)Nc2n[nH]c3nc(-c4cccs4)c(Br)cc23)CC1 | -1.76 | -1.62 | 2.21 | -0.27 | 8.03 | -0.05 | 4.95 | 0.92 | 11.6 | 3.23 | 22.7 | -0.82 | 5.45 | 2.56 | 7.83 | -2.08 | -1.3 | -0.08 | 2.5 | 1.67 |
| CC1=C(C(=O)Nc2ccc3[nH]ncc3c2)C(c2ccc(Cl)c(Cl)c2)CC(=O)N1 (centres undefined) | 2.05 | 1.47 | -1.52 | 1.38 | 0.16 | 1.24 | 1.38 | 3.45 | 3.33 | 1.44 | 2.96 | 2.96 | 0.52 | 2.43 | 7.38 | 0.6 | 3.88 | 2.19 | 3.97 | -2.18 |
| COc1cc(C)c(NC(=O)CN(C)C)cc1Nc1nc(Nc2cccc(F)c2C(N)=O)c2cc[nH]c2n1 | -2.96 | 1.11 | 0.03 | 2.73 | -1.28 | 1.99 | -1.18 | 2.21 | -0.29 | 1.45 | 0.49 | 3.3 | -0.09 | 1.95 | 4.55 | 97.8 | 88.9 | 1.11 | -0.02 | 17.6 |
| COc1cc2ncn(-c3cc(OCc4ccccc4C(F)(F)F)c(C(N)=O)s3)c2cc1OC | -0.46 | 0.92 | 13.5 | 5.99 | 23 | 3.68 | 19.2 | 5.63 | 21.9 | 3.84 | 14 | 5.48 | 19.4 | 2.17 | 17.9 | 0.14 | 5.04 | 2.15 | 13.2 | -8.08 |
| NC(=O)c1ccc(-c2nc(-c3ccccn3)c(-c3ccc4c(c3)OCO4)[nH]2)cc1 | -5.81 | 3.49 | 4.45 | 1.34 | 6.63 | 0.6 | 3.86 | 0.7 | 3.91 | 1.95 | 2.56 | 1.74 | 2.37 | 1.82 | 6.95 | 1.12 | 2.39 | 1.95 | 6.03 | -3.37 |
| CCn1c(-c2nonc2N)nc2cnc(Oc3cccc(NC(=O)c4ccc(OCCN5CCOCC5)cc4)c3)cc21 | -8.77 | 3.79 | 3.89 | 4.58 | 4.2 | 2.23 | 2.73 | 4.73 | 3.88 | 4.38 | 4.26 | 5.27 | 4.41 | 3.37 | 11.1 | 1.15 | 3.72 | 4.56 | 7.99 | -6.28 |
| O=C1NC(=O)C(c2ccc(Cl)cc2)=C1Nc1ccc(Cl)c(C(=O)O)c1 | -0.68 | 2.02 | -2.33 | -0.65 | 1.82 | 1.3 | 4.53 | 1.18 | 1.68 | 0.69 | 3 | 2.01 | 0.85 | -0.85 | 7.52 | -2.28 | -1.12 | -0.74 | 7.37 | 2.69 |
| CCn1c(-c2nonc2N)nc2ccncc21 | -3.52 | 1.78 | -1.53 | -0.24 | -0.08 | 0.64 | 3.06 | 3.21 | -0.21 | -0.01 | -0.3 | -0.36 | 1.17 | 1.53 | 3.89 | 1.59 | 1.87 | 2.85 | -1.97 | -1.17 |

Source: ChEMBL document CHEMBL1961873, “Compounds: GSK PKIS; Assays: Nanosyn kinase panel” (2012)
